Reference: PubChem BioAssay (NCI)
Compounds without any hit were thinned out: in the full panel of roughly 83,000, 20% have a hit.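 Single-dose data. Exposure time 48 hours. Values below 10 considered active.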 Activity calls are given as the source filed them.

Each compound was assayed on SK-MEL-5 melanoma (assay: NCI-60 one-dose screen, 48 h (100 = growth as untreated, 0 = no growth, -100 = all killed)). Settings: 10 µM unless noted.
Experimental: Growth inhibition of the SK-MEL-5 human tumor cell line is measured as a screen for anti-cancer activity. Cells are grown in 96 well plates and exposed to the test compound for 48 hours. Compounds are tested at a single concentration, which is 10^-5 M for most compounds. The reported endpoint is percent growth (GI% or GIPRCNT), where numbers from 0 - 100% represent growth inhibition, and numbers from -100% - 0 represent cell death. For example, a value of 40 represents 60% growth inhibition. A value of 0 means no net growth occurred over the course of the experiment. A value of -40 indicates 40% of cells at the beginning of the experiment died by the end of the experiment. A value of -100 means all cells are dead at the end of the experiment.
NCI-60 Human Tumor Cell Lines Screen was performed using the standard one-dose NCI protocol, which is described in more detail at https://dtp.cancer.gov/discovery_development/nci-60/default.htm.
Compounds with GIPRCNT values below 10 were considered active. Activity score was based on GIPRCNT using the following formula: […]
Score is 0 for GIPRCNT values of 100 or above, 50 for GIPRCNT values of 0, and 100 for GIPRCNT values of -100.

Structure (SMILES)	growth
Cc1ccc(-c2ccc(Nc3ccccc3)nn2)cc1S(N)(=O)=O	89.3% (inactive)
CN(CSc1ccc(Cl)cc1)c1ccc(CSc2ccc(Cl)cc2)cc1	70.9% (inactive)
COc1ccc(/C=C(\C#N)c2cc3ccccc3n2C(C)=O)cc1	92.2% (inactive)
Cc1cc(Cl)nc(N(CCCNc2ccnc3cc(Cl)ccc23)Cc2ccco2)n1	-82.6% (active)
Cc1ccncc1C(=O)O	106% (inactive)
Fc1ccc2nc(-c3cc(-c4ccc5c(c4)OCO5)n[nH]3)[nH]c2c1	20.4% (inactive)
Cn1cc(-c2nc(-c3c[nH]c4ncccc34)cs2)c2cc(F)ccc21	51.4% (inactive)
O=c1[nH]c2c3ccncc3cc(-c3cccc(Cl)c3)c2c2cnccc12	46.3% (inactive)
c1ccc2[nH]c(-c3cc(-c4ccc5c(c4)OCO5)n[nH]3)nc2c1	13.2% (inactive)
O=C1c2cccc3cccc(c23)C(=O)N1CC#Cc1ccc2c3c(cccc13)C(=O)N(CCN1CCNCC1)C2=O	103% (inactive)
Cn1cc(-c2csc(-c3cn(C(=O)OC(C)(C)C)c4ccccc34)n2)c2cccnc21	64% (inactive)
Cn1cc(-c2nc(-c3cn(C)c4ncccc34)cs2)c2cc(F)ccc21	24.7% (inactive)
Cc1cc(C)c(NC(=O)c2sc3nc4c(cc3c2N)CCCC4)c(C)c1	50.1% (inactive)
Nc1c2c(nc3ccc(Cl)cc13)CC(c1ccc(O)cc1)CC2=O (stereo not given)	23.6% (inactive)
O=C1/C(=C\c2ccc(Br)o2)SC(=S)N1CCc1ccc(O)cc1	99.2% (inactive)
O=c1c(CNc2ccc(S(=O)(=O)Nc3nccs3)cc2)coc2ccccc12	98.3% (inactive)
Nc1ccc(Br)cn1	100% (inactive)
Cc1ccc(NC2CC(=O)N(c3c(C)cc(C)cc3C)C2=O)c(C)c1 (stereo not given)	99.9% (inactive)
CC(=O)O[C@H]1CC[C@]2(C)[C@H]3C(=O)C=C4[C@@H]5C[C@](C)(C(=O)N6CCCNCC6)CC[C@]5(C)CC[C@@]4(C)[C@]3(C)CC[C@H]2C1(C)C	90.2% (inactive)
COc1ccc(C2NC(=O)Nc3ccccc32)c(OC)c1 (stereo not given)	96% (inactive)

Structure (SMILES)	growth
Cc1ccc(S(=O)(=O)Nc2ccc(-c3cc(-c4cccc(F)c4)c(C#N)c(=O)[nH]3)cc2)cc1	82% (inactive)
O=C1NC(c2ccc(Cl)c(Cl)c2)=C/C1=C\c1ccccc1	97.3% (inactive)
O=P(O)(c1ccccc1)c1ccccc1I	96.8% (inactive)
Cn1cc(-c2nc(-c3c[nH]c4ncccc34)cs2)c2ccccc21	94.2% (inactive)
CCN1CCN(C(=O)[C@]23CC[C@@H](C)[C@H](C)[C@H]2C2=CC[C@@H]4[C@@]5(C)C/C(=C/c6cccc(OC)c6OC)C(=O)C(C)(C)[C@@H]5CC[C@@]4(C)[C@]2(C)CC3)CC1	46.2% (inactive)
COc1ccc(-c2cc(/C=C/C(=O)c3ccc(N)cc3)[nH]n2)cc1	23.9% (inactive)
N#CCCCCCn1c2ccccc2c2c3c(c4c5ccccc5n(CCCCCC#N)c4c21)C(=O)N(O)C3=O	74.2% (inactive)
Fc1ccc(NCc2nnc(-c3ccc(Cl)cc3)o2)cc1	79.8% (inactive)
COc1ccc2nc(-c3cc(-c4cc(OC)c(OC)c(OC)c4)n[nH]3)[nH]c2c1	-92.9% (active)
N#CC1=C(N)Oc2c(c(N)nn2-c2ccccc2)C1c1ccc(Cl)cc1 (stereo not given)	101% (inactive)
COC(=O)C(Cc1ccccc1)n1cc(COc2nc(Cl)nc(Nc3ccc(Cl)cc3)n2)nn1 (stereo not given)	103% (inactive)
COc1cccc(-c2nn(-c3ccccc3)cc2-c2ccnc(NCCCNS(=O)(=O)c3ccccc3)c2)c1	11.3% (inactive)
O=[N+]([O-])c1ccc(/C=N\Nc2ccccc2)cc1	98.1% (inactive)
Cc1cc(N2CCCCC2)nc(N(CCNc2ccnc3cc(Cl)ccc23)Cc2ccco2)n1	-90.5% (active)
CC[C@]12C=CCN3CC[C@@]4(c5cc([C@H]6CCC(=O)N6)c(OC)cc5N(C)[C@H]4[C@@](O)(C(=O)OC)[C@@H]1OC(C)=O)[C@@H]32	99.8% [2.5 µM] (inactive)
COC(c1ccccc1)(c1ccccc1)c1ccccc1	103% (inactive)
Nc1nc(Br)nc2c1ncn2C1CC(O)C(CO)O1 (stereo not given)	51.2% (inactive)
COC(=O)CCCCCn1c2ccccc2c2c3c(c4c5ccccc5[nH]c4c21)C(=O)N(O)C3=O	33.1% (inactive)
CC(=O)c1c(C)[nH]c(-c2nc3ccc(N4CCN(C)CC4)cc3[nH]2)c1-c1ccc(N(C)C)cc1	2.25% (active)
N#CC1=C(N)Oc2c(sc3c(F)cccc23)C1c1ccc(Cl)cc1 (stereo not given)	18.1% (inactive)
